Shown are actives, neighbours in structure and some others; about 2.6% of the full set was active somewhere.
PRMT1 inh: PRMT1 methyltransferase inhibitors, primary screen, biochemical, fluorescence polarization; Protein arginine N-methyltransferase 1 (Homo sapiens), Q99873; recombinant PRMT1, activity-based probe fluorescence polarization; inhibition, % at 2.79 µM; 370,000 tested, 1.3% active; AID 652257, 2013;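 active = inhibition above about 21% made by adding two undisclosed values, limit read from the data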
TLR9-MyD88 block: inhibitors of TLR9-MyD88 association in cells, primary screen, cell-based, CHO, BLA complementation, fluorescence | CCF4 FRET ratio | inhibition, % at 4.98 µM | 340,000 tested, 0.21% active;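 active = inhibition above the mean over all tested compounds plus 3 SD, cut at about 21% in these data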;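 also: 0% = DMSO only wells and 100% = clavulanate BLA inhibitor control wells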
Granule exo inh: LAMP-1 surface exposure blockers, TALL-104 cells – cell-based, flow cytometry, MLPCN library, primary screen; TALL-104 LAMP-1 surface exposure; cells stimulated with thapsigargin and PMA; inhibition, % at 10 µM; 360,000 tested, 0.66% active; AID 651702, 2012;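 active = inhibition above about 55%, limit read from the data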
ABHD5 PLIN5 PPI: ABHD5-PLIN5 interaction inhibitors, primary screen, cell lysate, split luciferase complementation, luminescence; Split G. princeps luciferase complementation, 4 h; 360,000 tested, 0.78% active; AID 602281, 2012; Perilipin-5 (Homo sapiens) + 1-acylglycerol-3-phosphate O-acyltransferase ABHD5 (Homo …; inhibition, % at 4 µM;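 active = inhibition above the mean inhibition across every tested compound plus 3 SD, cut at about 22% in these data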;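 also: 0% = DMSO only wells and the 100% control is not disclosed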
TLR4-MyD88 BLA: inhibitors of TLR4-MyD88 association in cells, primary screen, cell-based, HeLa CL3-4, BLA complementation, FRET ratio. 200,000 tested, 0.18% active. HeLa CL3-4 TLR4/MyD88 BLA complementation. inhibition, % at 8.4 µM; in the data active = inhibition above about 25%;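 also: 0% = vehicle and 100% = reference inhibitor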
Target sequence (O00206 whole entry, looked up): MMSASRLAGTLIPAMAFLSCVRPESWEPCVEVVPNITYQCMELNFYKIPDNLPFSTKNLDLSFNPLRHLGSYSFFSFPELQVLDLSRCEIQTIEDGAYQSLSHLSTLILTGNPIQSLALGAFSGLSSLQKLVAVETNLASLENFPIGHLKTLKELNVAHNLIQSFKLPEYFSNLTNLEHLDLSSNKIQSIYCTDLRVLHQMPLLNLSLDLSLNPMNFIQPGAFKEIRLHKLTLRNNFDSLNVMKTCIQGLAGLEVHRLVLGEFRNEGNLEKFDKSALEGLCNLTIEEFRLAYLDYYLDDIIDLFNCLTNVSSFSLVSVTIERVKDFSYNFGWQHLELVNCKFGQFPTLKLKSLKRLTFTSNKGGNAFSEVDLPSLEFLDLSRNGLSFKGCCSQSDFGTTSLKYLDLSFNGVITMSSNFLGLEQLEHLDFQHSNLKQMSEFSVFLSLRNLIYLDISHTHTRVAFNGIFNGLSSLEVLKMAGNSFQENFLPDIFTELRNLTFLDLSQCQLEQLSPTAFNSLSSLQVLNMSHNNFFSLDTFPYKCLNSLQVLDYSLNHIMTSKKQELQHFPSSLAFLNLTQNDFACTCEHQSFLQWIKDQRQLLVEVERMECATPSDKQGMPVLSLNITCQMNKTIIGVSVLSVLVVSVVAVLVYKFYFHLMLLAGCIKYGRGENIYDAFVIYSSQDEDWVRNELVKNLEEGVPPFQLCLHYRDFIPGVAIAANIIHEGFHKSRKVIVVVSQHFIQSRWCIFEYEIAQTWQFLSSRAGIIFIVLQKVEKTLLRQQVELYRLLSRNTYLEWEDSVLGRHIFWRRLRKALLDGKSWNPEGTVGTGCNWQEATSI
Target sequence (Q99836 whole entry, looked up): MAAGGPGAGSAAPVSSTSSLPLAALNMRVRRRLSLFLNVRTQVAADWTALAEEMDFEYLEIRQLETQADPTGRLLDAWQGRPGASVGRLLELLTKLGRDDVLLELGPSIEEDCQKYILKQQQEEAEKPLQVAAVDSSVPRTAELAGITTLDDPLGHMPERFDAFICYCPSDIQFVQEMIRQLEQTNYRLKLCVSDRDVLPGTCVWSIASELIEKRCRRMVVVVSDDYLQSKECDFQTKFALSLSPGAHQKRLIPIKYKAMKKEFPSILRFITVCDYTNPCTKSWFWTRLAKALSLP
NOD2-RIPK2 inh: NOD2-RIPK2 binding disruptors in cells, primary screen, fluorescence, CHO cells, BLA complementation; Receptor-interacting serine/threonine-protein kinase 2 (Homo sapiens), O43353; 360,000 tested, 0.38% active; CCF4 ratio; AID 624267, 2012; inhibition, % at 4.98 µM; in the data active = inhibition above about 21%;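 also: 0% = vehicle only and 100% = reference blocker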
Numbers without * were called inactive; . = not tested or not shown.

SMILES | PRMT1 inh | TLR9-MyD88 block | Granule exo inh | ABHD5 PLIN5 PPI | TLR4-MyD88 BLA | NOD2-RIPK2 inh
O=c1oc2ccc(NS(=O)(=O)c3cccc4cccnc34)cc2s1 | 77* | -2 | -8 | 15 | . | -1
N#C/C(=C/c1ccc(N2CCCCC2)o1)c1cccc(F)c1 | 16 | 2 | 25 | 20 | 10 | 4
C[C@H]1NS(=O)(=O)c2cccc(Cl)c2O[C@@H]1c1ccccc1 | 3 | . | . | . | . | .
COC(=O)[C@]12C[C@H](CC(=O)NCc3ccccc3)C(=O)N(CCc3ccc(OC)c(OC)c3)C1=C[C@H](C1CCCC1)O[C@@H]2C | 0 | . | . | . | . | .
Cn1cccc1[C@]1(O)C(=O)Nc2ccc(F)cc21 | 7 | . | . | . | . | .
COC(=O)c1cccc(C23CC4(C2)[C@H](CN(Cc2ccc(C(F)(F)F)cc2)[C@@H]4c2ccccc2)C3c2ccc(Cl)nc2)c1 (some centres not stated) | 1 | -6 | 77* | -4 | . | -7
O=C(CSc1nc2cc([N+](=O)[O-])ccc2n1-c1ccccc1)NCc1ccc2c(c1)OCO2 | 24* | 4 | 54 | 4 | -7 | -9
COCCNC(=S)N1C[C@H]2CON(C)[C@H]2C[C@H]1c1ccccc1Br | -2 | . | . | . | . | .
Fc1ccc(CSc2ncnc3scc(-c4ccccc4)c23)cc1 | 4 | 0 | -1 | -12 | -9 | -2
CCOC(=O)c1ccc(N2N=C(C)/C(=C/C=C/c3ccco3)C2=O)cc1 | 1 | -11 | 0 | -3 | 3 | 3
COc1ccc(CC(=O)Nc2cccc(-c3nnc(-c4ccc(C)cc4)o3)c2)cc1OC | -1 | 2 | 88* | 1 | 9 | -3
Cc1ccc(-n2c(-c3ccc(Br)cc3)c[n+]3c2CCc2ccc4cccnc4c2-3)cc1 | 0 | -5 | 72* | 20 | 23 | 19
CCN(CC)CCn1c2c(c(SCC(=O)Nc3ccc(C(C)C)cc3)nc1=O)CCCC2 | -3 | 4 | 11 | 8 | . | -8
CCOc1ccc(-n2c(SCC(=O)Nc3cccc4ccccc34)nnc2-c2cccs2)cc1 | 0 | . | . | . | . | .
CCCCNc1cccc2c1S(=O)(=O)N[C@@H](CC(C)C)CO2 | -5 | . | . | . | . | .
Oc1cc2c(cc1O)C1c3ccc(O)c(O)c3OCC1(O)C2 (configuration not stated) | 55* | 14 | 2 | 14 | -8 | -8
CC(C)C1Cc2c(sc(NC(=S)NC(=O)c3ccccc3)c2C#N)CO1 (configuration not stated) | 2 | -10 | -3 | -6 | -5 | -6
Cc1ccc(NC(=S)Nc2ccc3nc(-c4ccccn4)c(-c4ccccn4)nc3c2)cc1C | . | 14 | 1 | -19 | 1 | 32*
O=C1N/C(=C\c2ccc(O)cc2)C(=O)c2ccccc21 | . | 1 | 42 | 34* | 16 | 7
COc1ccc(C(=O)C(CCCCC(CN(C)C)C(=O)c2ccc(OC)cc2)CN(C)C)cc1 (configuration not stated) | -1 | 5 | 21 | 3 | 17 | 18
Cc1cc(C(=O)c2ccc3ccccc3c2)c(C)o1 | -2 | . | 73* | 0 | . | 3
COc1cc(/C=C2/C(=O)c3cccc([N+](=O)[O-])c3C2=O)c(Br)cc1O | 62* | 1 | 15 | 16 | 8 | -10
Cc1ccc(NC(=S)N(CCCN2CCCC2)Cc2cccn2Cc2ccc(Cl)cc2)cc1Cl | 1 | -4 | 65* | 11 | 4 | -6
CCn1c(=O)c(CCC(=O)N2CCN(c3ccccn3)CC2)c(C)c2c(C)nn(-c3ccccc3)c21 | -2 | -2 | 14 | 0 | . | -4
Clc1ccc(-c2nnc3sc(-c4ccc(Br)o4)nn23)cc1 | 0 | 3 | 0 | 1 | 5 | -5
SMILES | PRMT1 inh | TLR9-MyD88 block | Granule exo inh | ABHD5 PLIN5 PPI | TLR4-MyD88 BLA | NOD2-RIPK2 inh
O=c1/c(=C/c2ccco2)sc2n1CN(c1cccc(Br)c1)CN=2 | 12 | 5 | 1 | 0 | 4 | -4
CCCSc1nnc(CNS(=O)(=O)c2ccc(C)cc2)n1C | -2 | -22 | -1 | 22* | . | -1
O=C1C(=O)N(CCCc2ccccc2)c2ccccc21 | . | 2 | 76* | 16 | . | 11
COCCCNC(=O)CCc1nnc(Cc2ccc(-c3ccccc3)cc2)o1 | 2 | -3 | -4 | 7 | -18 | -6
COc1ccc(CC(=O)NC2CC2)cc1OC | -2 | 1 | -6 | -10 | . | -4
COc1ccc(C(CNC(=O)CCNS(=O)(=O)c2ccccc2)N2CCOCC2)cc1 (configuration not stated) | -2 | 3 | -5 | 4 | . | 8
CN(C)CCCN(C(=O)c1cc2cc([N+](=O)[O-])ccc2s1)c1nc2cc3c(cc2s1)OCCO3 | 2 | -1 | 76* | 10 | . | 0
O=C1c2ccccc2C(=O)N1c1cccc(-c2nc3ccccc3o2)c1 | 1 | -4 | -1 | -2 | 2 | -6
CCOC(=O)c1c(C)n(-c2ccc(C)cc2)c2ccc(OCC(O)CN3CCN(C)CC3)cc12 (configuration not stated) | 3 | 4 | 54 | 22* | 6 | -6
CC[C@@]1(C(=O)OC)N[C@H](CN(C)C(=O)Nc2ccc(Cl)cc2)[C@@H]2C(=O)N(Cc3ccccc3)C(=O)[C@@H]21 | 7 | -5 | 6 | -4 | . | -10
COC(=O)C(C)Oc1cc(OC(C)C(=O)OC)c2c(-c3ccccc3)cc(=O)oc2c1 (configuration not stated) | 2 | -4 | 63* | -1 | . | -5
Oc1ccc(N2CCN(Cc3c(-c4ccccc4)nc4ccccn34)CC2)cc1 | 22* | 5 | 2 | 19 | . | -5
CSc1nc(C)c(C(=O)Nc2ccccc2)c(-c2ccco2)c1C#N | 0 | -4 | -1 | -4 | . | -7
CN1CCc2cccc3c2[C@@H]1Cc1ccc(O)c(O)c1-3 | . | -12 | 74* | -6 | 19 | 8
O=c1ccc2nc3ccccc3sc-2c1 | 22* | . | 19 | 10 | . | 14
COc1cccc(N=Cc2nc(-c3ccccc3)oc2OC(C)=O)c1 | 5 | 0 | 64* | -1 | . | 1
O=C(c1ccccc1)c1ccc2nc(-c3ccco3)c(-c3ccco3)nc2c1 | 34* | 4 | 14 | 29* | -4 | -3
Cc1ccc(C2=NN=C(NC(=O)CSc3nnc4c5ccccc5n(C)c4n3)SC2)cc1 | . | 4 | 10 | -30 | -5 | -8
COc1cc(C(=S)N2CCCC2)cc(Cl)c1OCC(=O)Nc1ccc(C)cc1C | 22* | 3 | -2 | -9 | -8 | 7
COC(=O)C1=C(C)N(Cc2ccccc2C(F)(F)F)C(=NCc2ccc(C(F)(F)F)cc2)NC1CCc1ccccc1 (configuration not stated) | -2 | . | . | . | . | .
O=C(C=P(c1ccccc1)(c1ccccc1)c1ccccc1)c1ccccc1-c1ccccc1C(=O)C=P(c1ccccc1)(c1ccccc1)c1ccccc1 | -3 | 13 | 12 | 26* | . | 15
Cc1ccc(NS(=O)(=O)c2cc([N+](=O)[O-])ccc2NNC(=S)Nc2cc(C)ccc2C)c(C)c1 | 5 | -6 | 0 | -32 | 8 | 7

Source: PubChem
